From PubChem BioAssay (NCI) come the findings set out here.

What all share (assay): NCI-60 one-dose screen, 48 h (100 = growth as untreated, 0 = no growth, -100 = all killed)
Test [1] has as its system EKVX NSCLC. The conditions noted are these: 10 µM unless noted.
The subject of test [2] is SN12C renal. The conditions noted are these: 10 µM unless noted.
The subject of test [3] is UO-31 renal. Particulars: 10 µM unless noted.
For test [4], the system named is TK-10 renal. Particulars: 10 µM unless noted.
The subject of test [5] is ACHN renal. Particulars: 10 µM unless noted.
For test [6], the system named is CAKI-1 renal. The conditions noted are these: 10 µM unless noted.
The subject of test [7] is A498 renal. The conditions noted are these: 10 µM unless noted.
For test [8], the system named is CCRF-CEM leukemia. Particulars: 10 µM unless noted.
The test system of test [9] is MOLT-4 leukemia. The conditions noted are these: 10 µM unless noted.
Test [10] deals with SR leukemia. Particulars: 10 µM unless noted.
Test [11] deals with RPMI-8226 leukemia. The conditions noted are these: 10 µM unless noted.
The test system of test [12] is OVCAR-8 ovarian. Particulars: 10 µM unless noted.
The subject of test [13] is OVCAR-5 ovarian. The conditions noted are these: 10 µM unless noted.
In test [14] the test system is OVCAR-4 ovarian. The conditions noted are these: 10 µM unless noted.
Test [15] has as its system SK-OV-3 ovarian. Particulars: 10 µM unless noted.
Test [16] has as its system IGROV1 ovarian. The conditions noted are these: 10 µM unless noted.
In test [17] the test system is OVCAR-3 ovarian. The conditions noted are these: 10 µM unless noted.
In test [18] the test system is HS 578T breast. Particulars: 10 µM.
Test [19] deals with NCI/ADR-RES ovarian. Particulars: 10 µM unless noted.
For test [20], the system named is SK-MEL-2 melanoma. Particulars: 10 µM unless noted.

This is part of a sample that, as a whole, favours compounds with a hit. Of some 83,000 tested, about 20% had one in any assay.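 Negative percent growth values reflect cell death: -40 means 40% of the cells present at the start died, and -100 means all died.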 A number with no mark means an inactive call. Active and inactive are the calls of the source. The calls were made as follows: active = growth percent below 10; inactive = the rest.

As for `Cc1ccccc1CNc1ncnc2[nH]ncc12`, the growth was 71.6% in test [1]; 112% in test [2]; 37% in [3]; 83.8% in [4]; 87.2% in test [5]; 69% in [6]. Also, the growth in test [7] was 93.9%; in test [8] it was 146%; in test [9], -58.2% (active); in [10], 60.9%; in test [11], 88.5%; in test [12] it was 59.7%. Besides, the growth in test [13] is 89.6%; in [14] it was 78%; in test [15] it was 100%; in [16], -19.4% (active); in [17] it was 117%; in [18] it was 165%. Further, the growth in test [19] was 106%.
Consider `COc1ccc2c(c1)N(CCO)C1=C(C(=O)OC1)C2c1cccc(Br)c1` (centres undefined), for which the growth in [1] was 37.4%; in test [2] it was 27.3%; in test [3], 32.3%; in [4] it was 60%; in test [5] it was 28.4%; in [6] it was 8.86% (active). For the same molecule, the growth in test [7] was -1.77% (active); in [8] it was 11.7%; in [9] it was 13.9%; in test [10], 17.8%; in test [11] it was 18.5%; in test [12] it was 14.6%. The growth in [13] is 32.1%; in test [14] it was 52.6%; in test [15], 28.5%; in test [16], 11.2%; in test [17] it was -51.6% (active); in [18], 10.7%. In addition, the growth in [19] is 10.7%.
Take `CCc1ccc2c(c1)N(CCO)C1=C(C(=O)OC1)C2c1cccc(Br)c1` (centres undefined): the growth in test [1] was 47.4%; in test [2] it was 53.5%; in [3] it was 34%; in test [4], 45.4%; in test [5] it was 47.4%; in test [6], 26.1%. In addition, the growth in test [7] is 2.81% (active); in test [8], 11.9%; in [9], 19.3%; in test [10] it was 28.6%; in [11], 24.7%; in [12], 33.7%. Moreover, the growth is 36.4% in test [13]; 59.9% in test [14]; 28.1% in [15]; 39.3% in test [16]; -10.6% (active) in test [17]; 3.25% (active) in test [18]. Further, in test [19], the growth is 9.74% (active).
`O=C(Nc1ccccc1)C(CCCCN1C(=O)c2ccccc2C1=O)N1C(=O)c2ccccc2C1=O` (centres undefined): the growth was 105% in test [1]; 102% in [2]; 84.3% in [3]; 105% in [4]; 103% in test [5]; 105% in test [6]. Besides, the growth in test [7] was 99.1%; in [8] it was 100%; in [9] it was 96.5%; in test [10] it was 92.7%; in [11] it was 86.2%; in [12], 103%. Besides, the growth was 103% in [13]; 106% in [14]; 107% in [15]; 110% in test [16]; 107% in test [17]; 106% in test [18]. Further, in test [19], the growth is 98.6%.
For `CCCCN(CCCC)CCC(=O)c1ccc(OC)c2ccccc12`, the growth in test [1] was 92.8%; in test [2], 94.9%; in test [3], 57.9%; in test [4], 97.8%; in [5] it was 92.3%; in test [6], 52.1%. Moreover, the growth in test [7] was 107%; in test [8], 35.7%; in test [9], 28.6%; in test [10], 38.9%; in test [11], 35.6%; in test [12], 75.3%. For the same molecule, the growth is 102% in test [13]; 102% in test [14]; 107% in test [15]; 83% in [17]; 106% in test [18]; 107% in test [19].
As for `CC(CN1CCN(CCOCCO)CC1)CN1c2ccccc2Sc2ccc(Cl)cc21` (centres undefined), the growth in test [20] is 80.7%; in [2] it was 69.9%; in [3], 50.1%; in test [4], 74.4%; in test [5] it was 69.4%; in test [7] it was 43.9%. Moreover, the growth in test [8] was 63.2%; in test [9] it was 28.5%; in [10], -2.53% (active); in test [11], 60%; in [12] it was 97.2%; in test [13], 71.7%. Besides, the growth in test [14] was 75.7%; in test [15], 90.4%; in test [16], 60.1%; in test [17], 67%; in test [18], 60.6%; in test [19] it was 68.7%.
Turning to `COc1ccc(C(=O)C(C#N)c2cc(OC)c(OC)c(OC)c2)cc1` (centres undefined), the growth was 99.7% in test [20]; 109% in [2]; 96.5% in test [3]; 94% in [4]; 104% in [5]; 129% in test [6]. Moreover, the growth is 102% in test [8]; 88% in test [9]; 71.5% in test [10]; 96.7% in test [11]; 93% in test [12]; 106% in [13]. For the same molecule, the growth in [14] was 102%; in [15], 105%; in [16], 110%; in [17], 111%; in test [18] it was 105%; in [19], 108%.
Regarding `CC(=O)Nc1ccc(Cl)cc1Cl`, the growth in test [1] is 89.9%; in [2], 101%; in test [3], 76.2%; in [4] it was 112%; in [5], 106%; in [6], 73.4%. For the same molecule, the growth in test [7] is 116%; in [8], 145%; in [9], 71.3%; in [10], 44.3%; in test [11] it was 121%; in [12], 97.6%. Further, the growth was 102% in test [13]; 105% in test [14]; 108% in test [15]; 60.8% in [16]; 118% in test [17]; 178% in test [18]. Moreover, in [19], the growth is 115%.
